In PubChem BioAssay AID1159580 (chemical genetic matrix, 2015):
Among all 5,500 compounds or so, about 2,000 (36%) were called active. Roughly 18% stayed inconclusive and do not appear here. Rule as the data show it: active = normalized growth mostly below about 0.91 (no sharp cut-off); inconclusive = no clear call, values can overlap the other calls; inactive = mostly above about 0.92. The list shows a part of the results.

Assay: chemical genetic growth profiling, strain panel (AID 1159580);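 also: tested at 20 µM; growth read once vehicle control cultures reached saturation at 30 °C; 1 = growth at the plate median or of vehicle wells; lower values mean less growth of the strain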
Settings: growth OD

Measured: normalized growth

CC(=O)Nc1ccc(S(=O)(=O)NC2Cc3ccccc3C2)cc1
inactive: S. cerevisiae deletion strains, locus YAL013W, strain DEP1, hits give low values 1.01 | S. cerevisiae deletion strains, locus YBR229C, strain ROT2, hits give low values 1.01 | S. cerevisiae deletion strains, locus YDL101C, strain DUN1, hits give low values 0.98 | S. cerevisiae deletion strains, locus YDR150W, strain NUM1, hits give low values 0.949 | S. cerevisiae deletion strains, locus YEL061C, strain CIN8, hits give low values 1.01 | S. cerevisiae deletion strains, locus YGR078C, strain PAC10, hits give low values 1 | S. cerevisiae deletion strains, locus YHR030C, strain SLT2, hits give low values 1.06 | S. cerevisiae deletion strains, locus YHR087W, strain rtc3, hits give low values 1 | S. cerevisiae deletion strains, locus YJR043C, strain POL32, hits give low values 1 | S. cerevisiae deletion strains, locus YJR075W, strain HOC1, hits give low values 0.996 | S. cerevisiae deletion strains, locus YKL190W, strain CNB1, hits give low values 1.01 | S. cerevisiae deletion strains, locus YLR039C, strain RIC1, hits give low values 1.04 | S. cerevisiae deletion strains, locus YLR058C, strain SHM2 (second series), hits give low values 1.01 | S. cerevisiae deletion strains, locus YLR085C, strain ARP6, hits give low values 1.05 | S. cerevisiae deletion strains, locus YLR262C, strain YPT6, hits give low values 1.03 | S. cerevisiae deletion strains, locus YML094W, strain GIM5, hits give low values 1.02 | S. cerevisiae deletion strains, locus YMR219W, strain ESC1, hits give low values 1.01 | S. cerevisiae deletion strains, locus YMR263W, strain SAP30, hits give low values 0.994 | S. cerevisiae deletion strains, locus YNL153C, strain GIM3, hits give low values 1.02 | S. cerevisiae deletion strains, locus YNL298W, strain CLA4 (second series), hits give low values 1.04 | S. cerevisiae deletion strains, locus YNL322C, strain KRE1, hits give low values 1.01 | S. cerevisiae deletion strains, locus YNR030W, strain Alg12, hits give low values 1.03 | S. cerevisiae deletion strains, locus YOL006C, strain TOP1, hits give low values 1.08 | S. cerevisiae deletion strains, locus YPL055C, strain LGE1, hits give low values 0.966 | S. cerevisiae deletion strains, locus YPL241C, strain CIN2, hits give low values 1.02 | S. cerevisiae deletion strains, locus YPR135W, strain CTF4, hits give low values 1.02 | S. cerevisiae strains, strain wild type, hits give low values 1.01
